KAT2A inh: inhibitors of human GCN5L2 histone acetyltransferase; GCN5L2 HAT assay, ThioGlo1 CoA-SH fluorescence; Potency, µM (titrated, usually from 58.9 µM), without a hit: top-dose activity change, negative = inhibition, actives largely listed as inhibitors; hit rate 0.21% among 390,000
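GCN5L2 (20 nM) in 50mM HEPES pH 7.5, 0.1mM EDTA, 0.01% Tween-20 preincubated 15 min with compounds at room temperature. Reaction started with H3(1-25) 75uM, acetyl-CoA 70uM, ThioGlo1 50uM; CoA-thiol fluorescence (Ex340/Em540) read at 0 and 20 min.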
RECQ1 inh: blocks DNA unwinding by human RECQ1. RECQ1 DNA unwinding, red fluorescence kinetic read. P46063. Potency, µM (top dose mostly 57.3 µM), for inactives: at the highest dose activity, negative = inhibition, usual class: inhibitors. hit rate 0.54% among 240,000. AID 2549;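 note: plate controls were vehicle for no effect and no enzyme for full effect; nearly all actives have a fitted effect of over 30% in size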
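50 nM RECQ1T1 preincubated 15 min with compound in Tris pH 8.0 buffer with MgCl2, DTT, Tween-20 and 2.5 ug/ml poly(dI-dC); started with 200 nM TAMRA/BHQ-2 forked duplex and 2 mM ATP. Unwinding read as fluorescence (525/598 nm), two reads 2 h apart.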
APE1 inh-1: APE1 (human) endonuclease inhibition; hit rate 0.35% among 350,000; recombinant APE1, TAMRA/BHQ-2 abasic DNA cleavage fluorescence; P27695; Potency, µM (doses to about 65.8 µM), for inactives: at the highest dose activity change, negative = inhibition, hits mostly inhibitors; AID 2517;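 note: plate controls were vehicle for no effect and reference inhibitor for full effect; nearly all actives have a fitted effect of over 55% in size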
Target sequence (P27695 whole entry, looked up): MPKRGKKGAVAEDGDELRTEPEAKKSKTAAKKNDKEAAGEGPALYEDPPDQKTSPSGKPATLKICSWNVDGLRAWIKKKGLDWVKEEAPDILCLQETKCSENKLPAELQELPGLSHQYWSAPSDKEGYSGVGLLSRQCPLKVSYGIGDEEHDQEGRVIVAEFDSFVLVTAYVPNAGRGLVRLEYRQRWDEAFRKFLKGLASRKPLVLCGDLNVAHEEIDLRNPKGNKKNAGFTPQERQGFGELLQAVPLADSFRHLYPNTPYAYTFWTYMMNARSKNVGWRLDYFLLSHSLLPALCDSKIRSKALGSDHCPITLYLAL
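Substrate: short duplex with […] THF abasic site, 5'-TAMRA and 3'-BHQ-2, 50 nM final. APE1 at 0.75 nM, preincubated 15 min RT with compound. Fluorescence increase from first to third read measured activity.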
TDP1 inh: blocks human tyrosyl-DNA phosphodiesterase 1 | Q9NUW8 | recombinant TDP1, AlphaScreen DNA substrate cleavage | Potency, µM (top dose mostly 130 µM), inactives show at the top dose activity change, negative = inhibition, hits mostly inhibitors | hit rate 0.28% among 350,000 | AID 485290; note: nearly all actives have a fitted effect of over 40% in size
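Signal: AlphaScreen proximity between streptavidin donor and anti-FITC acceptor beads on intact substrate. Reaction: Tdp1 1 nM, substrate 15 nM final, 5 min RT after 15 min compound preincubation.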
Lamin A splicing: LMNA splicing modulation | HeLa LMNA splicing GFP/RFP minigene ratio, 48 h | Potency, µM (series often up to 46.1 µM), inactives show at the top dose ratio change, negative = inhibition, usual class: inhibitors | hit rate 0.01% among 200,000; active = well fitted inhibition curve with a large enough effect in the signal ratio, with a control signal flat, not every such curve was filed as active; inconclusive = small, poorly fitted or top-dose-only effect, or effect the other way, or a change in a side signal; the % refers to the signal ratio
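S3 HeLa stable clones carrying a lamin A-EGFP splicing minigene plus DsRed2 were seeded at 600 cells/well in Opti-MEM with 2% FBS, pin-dosed and incubated 48 h at 37°C. Acumen cytometry (488 nm) gave the GFP/RFP total-intensity ratio.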
BLM helicase inh: Bloom syndrome helicase (human) inhibition; recombinant BLM DNA unwinding, fluorescence dequenching; hit rate 0.2% among 350,000; Potency, µM (highest dose often 56.1 µM), without a hit: at the top dose activity change, negative = inhibition, most hits filed as inhibitors;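 note: plate controls were vehicle for no effect and no enzyme for full effect; nearly all actives have a fitted effect of over 35% in size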
APE1 dye cs: counter-screen for APE1 inhibitors: DNA dye displacement | DNA fluorescent dye displacement counterscreen, fluorescence | shares compounds with APE1 inh-1 | Potency, µM (doses to about 28.5 µM), without a hit: top-dose activity change, negative = inhibition, hits mostly inhibitors | AID 2564 | hit rate 7% among 480;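 note: loss of thiazole orange fluorescence as the dye is displaced from duplex DNA; 0% = ThO with dsDNA and no compound and -100% = ThO without dsDNA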
EndoIV counter: Endo IV (E. coli) inhibition counter-screen; shares compounds with APE1 inh-1; AID 2565; Potency, µM (series often up to 27.1 µM), without a hit: at the top dose activity change, negative = inhibition, most hits filed as inhibitors; hit rate 4% among 560; E. coli Endo IV, fluorogenic AP-site DNA cleavage;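 note: plate controls were uninhibited enzyme wells for no effect and no enzyme buffer wells for full effect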
APE1 inh-2: APE1 (human) endonuclease inhibition, confirmation; shares compounds with APE1 inh-1; purified APE1, fluorogenic abasic-site DNA cleavage; Potency, µM (highest dose often 57.1 µM), for inactives: at the top dose activity change, negative = inhibition, hits mostly inhibitors; hit rate 44% among 750; note: nearly all actives have a fitted effect of over 30% in size
APE1 FP inh: compounds that displace a DNA probe from human APE1. hit rate 7% among 480. shares compounds with APE1 inh-1. APE1 binding to TAMRA-labelled double-stranded DNA, fluorescence polarization displacement. Potency, µM (top dose mostly 28.5 µM), for the others: top-dose activity, negative = inhibition, actives largely listed as inhibitors
* = called active by the depositor; i = inactive; ? = inconclusive; nt = no result given; ! = not confirmed by another sample; [ ] = remark or other dose. Hits are enriched below; roughly 0.9% of the tested compounds scored in any of these assays. Unless noted, calls come from the whole dose curve; as a rule, active = well fitted curve in the direction sought with a large enough effect; inconclusive = small, poorly fitted or top-dose-only effect, or another doubt; inactive = no such curve, though single readings can be large; an effect the other way counts as inactive or inconclusive. Unless noted, % is set by controls: 0 for no effect and ±100 for the full control effect; potency is the fitted concentration of half-maximal effect.

SMILES	KAT2A inh	RECQ1 inh	APE1 inh-1	TDP1 inh	Lamin A splicing	BLM helicase inh	EndoIV counter	APE1 inh-2	others
CS/C(N)=C(C#N)/C(C#N)=C(\N)SC	?	i	2.8%	1.0%	nt	7.2%	nt	nt
Cc1ccc(C(=O)Nc2ccccc2)cc1S(=O)(=O)N1CCCC1	-3.5%	nt	nt	1.9%	7.4%[46 µM]	-4.9%	nt	nt
Oc1cc(O)c2c(c1)OC(c1cc(O)c(O)c(O)c1)C(O)C2 (stereo not drawn)	-8.0%	35.5µM*	10µM*	15.8µM*	nt	-27.3%	16.0%[57.1 µM]	5.01µM*
CCN1C(=O)NC(=O)/C(=C\c2cn(CC(=O)O)c3ccccc23)C1=O	-16.7%	nt	2.8%	nt	nt	-1.0%	nt	nt
CC(C)NC(C)Cc1ccc(I)cc1 (stereo not drawn)	-5.4%	0.6%	8.0%	6.4%	-16.5%	-4.4%	-4.8%[57.1 µM]	-19.3%
CC1Cc2ccccc2N1NC(=O)c1ccc(Cl)c(S(N)(=O)=O)c1 (stereo not drawn)	0.5%	-5.1%	2.24µM*!	2.9%	-6.1%	-8.2%	18.0%[57.1 µM]	-9.9%	APE1 dye cs=0.6%[57.1 µM];APE1 FP inh=8.4%[57.1 µM]
C=CCn1c(O)c(/C(CC)=N/NC(=S)Nc2ccccc2)c(=O)[nH]c1=O	-2.8%	-12.0%	?	39.8µM*	nt	-1.6%	nt	?
CNC(C)Cc1ccc(OC)cc1 (stereo not drawn)	5.3%	-12.5%	-3.7%	1.6%	nt	-9.6%	nt	nt
CCN(CC)c1ncnc2c1ncn2[C@@H]1O[C@@H](COP(=O)(O)OP(=O)(O)C(Br)(Br)P(=O)(O)O)[C@H](O)[C@H]1O	-19.4%	-6.3%	-4.0%	-4.8%	nt	7.0%	nt	nt
CCCN1CCc2cccc3c2C1Cc1ccc(O)c(O)c1-3 (stereo not drawn)	-4.6%	-16.4%	-0.2%	4.9%	?	nt	-2.3%[57.1 µM]	-23.8%
O=C(O)Cn1cc(/C=C2\C(=O)NC(=O)N(Cc3ccco3)C2=O)c2ccccc21	-10.9%	14.1µM*	7.94µM*	nt	26.9%[46 µM]	76.9%	22.2%	11.2µM*	APE1 dye cs=?;APE1 FP inh=-3.4%
CCCCN1C(=O)/C(=C/C=C/c2ccco2)C(=O)NC1=S	-20.8%	14.1µM*	31.6µM*	nt	-3.9%	40.9%	52.8%	14.1µM*	APE1 dye cs=29.8%;APE1 FP inh=65.3%
O=C(OC1Cc2c(O)cc(O)cc2OC1c1cc(O)c(O)c(O)c1)c1cc(O)c(O)c(O)c1 (stereo not drawn)	?	1.58µM*	0.282µM*	nt	-17.8%	?	8.8%[57.1 µM]	0.0891µM*
CCn1cc(C(=O)O)c(=O)c2cc3c(cc21)OCO3	?	-2.0%	2.4%	-2.7%	1.7%	-1.7%	2.8%[57.1 µM]	-11.7%
CN1CCc2cc(O)cc3c2[C@H]1Cc1ccc(O)c(O)c1-3	-12.0%	nt	nt	nt	nt	nt	nt	nt
COC(=O)C1=C(C)NC(C)=C(C(=O)NCCCN2CCC(c3ccccc3)(c3ccccc3)CC2)C1c1ccc([N+](=O)[O-])cc1 (stereo not drawn)	0.0%	1.8%	-4.7%	18.7%	nt	-7.8%	nt	nt
[O-]/[N+](=N\O)c1ccccc1	nt	-0.9%	1.2%	22.2%	nt	nt	nt	nt

Screens deposited in PubChem by National Center for Advancing Translational Sciences (NCATS).
